Experimental data: ChEMBL document CHEMBL3988442, “University of Dundee, Small-Polar-MMV Screening Library” (2021)

These compounds were tested against T1, Aspartate--tRNA(Asp/Asn) ligase (Mycobacterium tuberculosis (strain ATCC 25618 / H37Rv)) (UniProt P9WFW3) (assay: Assay for Asp RNA synthetase-1 from Mycobacterium tuberculosis). Settings: 30 µM.
T1 sequence (whole entry): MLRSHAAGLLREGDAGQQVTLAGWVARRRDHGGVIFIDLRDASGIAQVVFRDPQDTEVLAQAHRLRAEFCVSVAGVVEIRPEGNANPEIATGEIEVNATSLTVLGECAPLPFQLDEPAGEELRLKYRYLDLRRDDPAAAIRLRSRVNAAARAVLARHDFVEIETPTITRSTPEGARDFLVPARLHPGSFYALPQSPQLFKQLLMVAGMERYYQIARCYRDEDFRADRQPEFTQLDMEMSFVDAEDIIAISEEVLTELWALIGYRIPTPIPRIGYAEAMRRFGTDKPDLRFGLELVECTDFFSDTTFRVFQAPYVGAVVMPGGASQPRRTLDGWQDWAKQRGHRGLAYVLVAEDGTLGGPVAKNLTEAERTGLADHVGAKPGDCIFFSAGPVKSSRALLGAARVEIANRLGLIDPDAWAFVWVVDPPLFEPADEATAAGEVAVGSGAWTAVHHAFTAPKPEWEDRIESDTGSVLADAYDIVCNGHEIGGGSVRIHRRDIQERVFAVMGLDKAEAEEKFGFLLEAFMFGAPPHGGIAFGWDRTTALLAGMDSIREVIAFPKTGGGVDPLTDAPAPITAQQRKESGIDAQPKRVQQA
Format: functional
Design: scale not given: direction of the effect not stated beside the values
`Cc1cccnc1NC(=O)CC1(Cn2cnnn2)CCCCC1` showed a Percent Effect of 7.1%. With `Cn1nc(CNC(=O)C2CC2)cc1C1CC1` the Percent Effect was -2.99%. With `Cn1nc(C(=O)N2CCCCC2c2nc3cc(F)ccc3[nH]2)ccc1=O` (stereo not given) the Percent Effect was -2.79%. With `O=C1NCCN(CC2CC2)C12CCN(Cc1ccc3c(c1)OCO3)CC2` the Percent Effect was 11.3%. `CC(Cn1ccnc1)NC(=O)NCCc1ccccn1` (stereo not given) gave a Percent Effect of -8.15%. Work on `CC(C)S(=O)(=O)c1nnc(CCNC(=O)OC(C)(C)C)o1` yielded a Percent Effect of 2.85%. Compound `CN(CCc1ccccc1)Cc1cc(C(=O)N2CCCC2(C)C)no1` has a Percent Effect of 0.433%. Work on `COCCN1C(=O)CC(N2CCN(c3ccc(F)cc3)CC2)C1=O` (stereo not given) yielded a Percent Effect of 1.23%. In the case of `O=C(c1ccc(F)c(Cl)c1)N1C[C@@H]2CC[C@H](C1)N(Cc1ccccc1)C2`, the Percent Effect is reported as 4.06%. For `Nc1cc2c(nn1)CCN(C(=O)c1cccc3c1OCCO3)C2`, the Percent Effect was 3.34%. In the case of `CC(=O)N1CCC2(CC1)COCCN2Cc1ccc(F)cc1`, the Percent Effect is reported as -4.11%. `COCCc1noc(CN2CCCCC2Cn2cc(C)cn2)n1` (stereo not given) gave a Percent Effect of -2.46%. `O=C(c1ccc(F)c(F)c1)N1CCCC(Nc2ccc(F)cc2)C1` (stereo not given) showed a Percent Effect of 0.212%. `O=C1CCCCN1c1cccc(CNC2CCCC2)c1` showed a Percent Effect of -0.259%. `Cc1ccc(S(=O)(=O)N2CCOc3ccccc32)cc1C(N)=O` was tested, and the Percent Effect was 0.611%. For `Cc1ncsc1C(=O)NCCSCc1cccs1`, the Percent Effect was 2.21%. With `O=C1CO[C@@H]2CN(Cc3cccs3)C[C@H]2N1CC1CC1` the Percent Effect was 12.1%. In the case of `Cn1cc(C[C@H]2[C@H](N3CCOCC3)CCN2C(=O)c2ccco2)cn1`, the Percent Effect is reported as -2.37%. `O=C(NCCCn1cccn1)C1(c2ccc(F)cc2)CC1` was tested, and the Percent Effect was -8.14%. `CC(=O)N1CCC2(CC1)C(=O)N(CC1CC1)c1ccccc12` was tested, and the Percent Effect was -1.18%. Work on `Cc1ccc2oc(CNC(C)c3nnc4n3CCCC4)cc2c1` (stereo not given) yielded a Percent Effect of -1.73%. For `Cn1nnc2c1C(COCC1CC1)CN(C(=O)Cc1ccsc1)C2` (stereo not given), the Percent Effect was -2.73%. For `CCC1c2ccsc2CCN1C(=O)NCc1ccccn1` (stereo not given), the Percent Effect was -0.144%. `Cc1nc(CN2CCc3nn(C(C)C)c(=O)cc3C2)oc1C` gave a Percent Effect of 7%. For `Cc1nc(C2CCCN2C(=O)c2cnns2)no1` (stereo not given), the Percent Effect was -4.19%. For `CC(C)NC(=O)CS(=O)(=O)Cc1cc(Cl)c2c(c1)OCCO2`, the Percent Effect was -0.2%. For `CCn1ncc(Br)c1CN(C)S(=O)(=O)c1ccc(C)cc1`, the Percent Effect was 0.0735%. For `Cc1cc(CN2CCN(CC(O)C(C)(C)C)CC2)no1` (stereo not given), the Percent Effect was -13.9%. Work on `COc1ccccc1CNC(=O)C1=NN(c2ccc(C)cc2)C(=O)CN1` yielded a Percent Effect of 17.6%. Compound `CC(C)NC(=O)c1ccc2c(c1)nc1n2CCN(C(C)C)C1` has a Percent Effect of -0.435%. `Cc1cc(C(=O)N2CCCC(c3noc(C)n3)C2)[nH]n1` (stereo not given) gave a Percent Effect of -4.2%. With `Cc1nc(CN2CCCC(NCCc3ccccc3Cl)C2)no1` (stereo not given) the Percent Effect was -1.91%. For `CC(C)CNC(=O)[C@H]1CCS(=O)(=O)[C@@H]2CN(Cc3cccc(Cl)c3)C[C@H]12`, the Percent Effect was -3.06%. With `Cc1ccccc1CN1CCCN(C2CCOC2=O)CC1` (stereo not given) the Percent Effect was -0.409%. Work on `CCO[C@@H]1CO[C@@]2(CCCN(Cc3scnc3C)C2)C1` yielded a Percent Effect of -7.13%. With `CS(=O)(=O)N1CC[C@]2(C[C@@H](OCC3CCC3)CO2)C1` the Percent Effect was -2.3%. With `c1csc(-c2nc(CN3CCCC3Cn3cncn3)co2)c1` (stereo not given) the Percent Effect was 3.68%. Compound `Cn1ccnc1CN1CCC2(CC(=O)N(c3cccc(F)c3)C2)C1` (stereo not given) has a Percent Effect of 6.19%. `Cc1c(F)cccc1CN1CCn2nc(CNC(=O)N(C)C)cc2C1` gave a Percent Effect of 0.386%. `COc1ccc(NC(=O)NC(C)(C)c2noc(C)n2)cc1` gave a Percent Effect of -6.73%.

These compounds were tested against Shiga toxin 2 (Escherichia coli O157:H7) (UniProt P09385+P09386) (assay: E. coli 0.157:H7 Shiga Toxin SOP - stx2 screening assay). Settings: 30 µM.
Format: functional
Design: scale not given: direction of the effect not stated beside the values
Work on `Cc1cccnc1NC(=O)CC1(Cn2cnnn2)CCCCC1` yielded a Percent Effect of 2.81%. `Cn1nc(CNC(=O)C2CC2)cc1C1CC1` showed a Percent Effect of -14.8%. `Cn1nc(C(=O)N2CCCCC2c2nc3cc(F)ccc3[nH]2)ccc1=O` (stereo not given) gave a Percent Effect of -1.06%. With `O=C1NCCN(CC2CC2)C12CCN(Cc1ccc3c(c1)OCO3)CC2` the Percent Effect was -21.2%. `CC(Cn1ccnc1)NC(=O)NCCc1ccccn1` (stereo not given) gave a Percent Effect of -8.89%. `CC(C)S(=O)(=O)c1nnc(CCNC(=O)OC(C)(C)C)o1` showed a Percent Effect of -59.2%. In the case of `CN(CCc1ccccc1)Cc1cc(C(=O)N2CCCC2(C)C)no1`, the Percent Effect is reported as -34.7%. Work on `COCCN1C(=O)CC(N2CCN(c3ccc(F)cc3)CC2)C1=O` (stereo not given) yielded a Percent Effect of -24.6%. With `O=C(c1ccc(F)c(Cl)c1)N1C[C@@H]2CC[C@H](C1)N(Cc1ccccc1)C2` the Percent Effect was -25.3%. Work on `Nc1cc2c(nn1)CCN(C(=O)c1cccc3c1OCCO3)C2` yielded a Percent Effect of -28.6%. Work on `CC(=O)N1CCC2(CC1)COCCN2Cc1ccc(F)cc1` yielded a Percent Effect of -2.06%. For `COCCc1noc(CN2CCCCC2Cn2cc(C)cn2)n1` (stereo not given), the Percent Effect was 9.7%. `O=C(c1ccc(F)c(F)c1)N1CCCC(Nc2ccc(F)cc2)C1` (stereo not given) was tested, and the Percent Effect was 11.2%. `O=C1CCCCN1c1cccc(CNC2CCCC2)c1` was tested, and the Percent Effect was 18%. `Cc1ccc(S(=O)(=O)N2CCOc3ccccc32)cc1C(N)=O` gave a Percent Effect of -48.3%. With `Cc1ncsc1C(=O)NCCSCc1cccs1` the Percent Effect was -24.7%. For `O=C1CO[C@@H]2CN(Cc3cccs3)C[C@H]2N1CC1CC1`, the Percent Effect was -3.56%. `Cn1cc(C[C@H]2[C@H](N3CCOCC3)CCN2C(=O)c2ccco2)cn1` showed a Percent Effect of -0.123%. In the case of `O=C(NCCCn1cccn1)C1(c2ccc(F)cc2)CC1`, the Percent Effect is reported as -6.77%. `CC(=O)N1CCC2(CC1)C(=O)N(CC1CC1)c1ccccc12` showed a Percent Effect of -4.33%. For `Cc1ccc2oc(CNC(C)c3nnc4n3CCCC4)cc2c1` (stereo not given), the Percent Effect was -34.3%. `Cn1nnc2c1C(COCC1CC1)CN(C(=O)Cc1ccsc1)C2` (stereo not given) showed a Percent Effect of -6.94%. Work on `CCC1c2ccsc2CCN1C(=O)NCc1ccccn1` (stereo not given) yielded a Percent Effect of -4.32%. In the case of `Cc1nc(CN2CCc3nn(C(C)C)c(=O)cc3C2)oc1C`, the Percent Effect is reported as 0.318%. In the case of `Cc1nc(C2CCCN2C(=O)c2cnns2)no1` (stereo not given), the Percent Effect is reported as 27.5%. In the case of `CC(C)NC(=O)CS(=O)(=O)Cc1cc(Cl)c2c(c1)OCCO2`, the Percent Effect is reported as -1.92%. `CCn1ncc(Br)c1CN(C)S(=O)(=O)c1ccc(C)cc1` gave a Percent Effect of -7.09%. Compound `Cc1cc(CN2CCN(CC(O)C(C)(C)C)CC2)no1` (stereo not given) has a Percent Effect of 0.649%. With `COc1ccccc1CNC(=O)C1=NN(c2ccc(C)cc2)C(=O)CN1` the Percent Effect was 11%. Compound `CC(C)NC(=O)c1ccc2c(c1)nc1n2CCN(C(C)C)C1` has a Percent Effect of -61.8%. Compound `Cc1cc(C(=O)N2CCCC(c3noc(C)n3)C2)[nH]n1` (stereo not given) has a Percent Effect of -22.4%. `Cc1nc(CN2CCCC(NCCc3ccccc3Cl)C2)no1` (stereo not given) gave a Percent Effect of 10.1%. With `CC(C)CNC(=O)[C@H]1CCS(=O)(=O)[C@@H]2CN(Cc3cccc(Cl)c3)C[C@H]12` the Percent Effect was -29.7%. For `Cc1ccccc1CN1CCCN(C2CCOC2=O)CC1` (stereo not given), the Percent Effect was 15%. In the case of `CCO[C@@H]1CO[C@@]2(CCCN(Cc3scnc3C)C2)C1`, the Percent Effect is reported as -25%. `CS(=O)(=O)N1CC[C@]2(C[C@@H](OCC3CCC3)CO2)C1` showed a Percent Effect of 6.17%. For `c1csc(-c2nc(CN3CCCC3Cn3cncn3)co2)c1` (stereo not given), the Percent Effect was -0.336%. Compound `Cn1ccnc1CN1CCC2(CC(=O)N(c3cccc(F)c3)C2)C1` (stereo not given) has a Percent Effect of -33.1%. For `Cc1c(F)cccc1CN1CCn2nc(CNC(=O)N(C)C)cc2C1`, the Percent Effect was -49.9%. Compound `COc1ccc(NC(=O)NC(C)(C)c2noc(C)n2)cc1` has a Percent Effect of -8.05%.
